Bioassay records from PubChem BioAssay.
This is one part of a sample in which hits are shown more often than they occur.
IL-1B inflam inh: qHTS for Inhibitors of Inflammasome Signaling: IL-1-beta AlphaLISA Primary Screen | THP-1 LPS/ATP IL-1B secretion, AlphaLISA, 16 h; hits give low values | activity change, % at 57.5 µM | 360,000 tested, 4.7% active | AID 743279, 2014; in the data active means activity change below about -50%; inconclusive means mostly about -30% to -49%
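THP-1 cells pretreated 1 hr with compounds (up to 57.5 uM final), then stimulated with LPS (250 ng/mL final) plus ATP (1.25 mM final); secreted IL-1B measured by AlphaLISA after 16 hr, decreased signal indicating inhibition.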
DT40 TDP1 no CPT: qHTS for Inhibitors of human tyrosyl-DNA phosphodiesterase 1 (TDP1): qHTS in cells in absence of CPT. 420,000 tested, 15% active. DT40 Tdp1-/- hTDP1 cells, no CPT, ATP luminescence, 48 h. Potency, µM (series often up to 46.2 µM), actives largely listed as inhibitors. AID 686978, 2013; further: nearly all actives have a fitted effect of over 55% in size
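Seeded 400 DT40-hTDP1 cells/well (vehicle DMSO, no 20 nM CPT); pinned compounds; ≥48 hr at 37 °C; CellTiter-Glo luminescence as viability measure.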
HT1080-NT tox: qHTS for induction of synthetic lethality in tumor cells producing 2HG: qHTS for the HT-1080-NT fibrosarcoma cell line. Potency, µM (series often up to 46.1 µM), most hits filed as cytotoxic. 360,000 tested, 1.6% active. HT-1080-NT fibrosarcoma viability, CellTiter-Glo ATP luminescence, 48 h;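 further: NT is the 2HG producing partner of a matched IDH1 knockdown line; nearly all actives have a fitted effect of over 55% in size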
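Luminescent CellTiter-Glo readout after 48 hours of compound exposure at 37 degrees C defined viability of HT-1080-NT cells. Activity was normalized to DMSO wells and cell-free media wells; concentration-response curves were fitted and assigned curve classes.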
HT1080 IDH1KD tx: qHTS for induction of synthetic lethality in tumor cells producing 2HG: qHTS for the HT-1080-IDH1KD cell line; 360,000 tested, 2% active; HT-1080 IDH1 knockdown viability, ATP luminescence, 48 h; Potency, µM (series often up to 46.1 µM), most hits filed as cytotoxic; AID 686971, 2013
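In this qHTS, HT-1080 cells depleted of IDH1 are exposed for 48 h at 37 °C to compound titrations. Toxicity is scored from CellTiter-Glo luminescence, with DMSO as full viability and medium alone as none.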
DT40 TDP1 CPT: qHTS for Inhibitors of human tyrosyl-DNA phosphodiesterase 1 (TDP1): qHTS in cells in presence of CPT; chicken DT40 Tdp1-/-;hTDP1 cells + 20 nM CPT, ATP luminescence, 48 h; Potency, µM (titrated, usually from 46.2 µM), most hits filed as inhibitors; 420,000 tested, 12% active; AID 686979, 2013; further: nearly all actives have a fitted effect of over 55% in size
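Chicken DT40 Tdp1-/- cells stably complemented with human TDP1 were seeded at 400 cells/well in medium containing 20 nM camptothecin, exposed to pin-transferred compounds, and grown at 37 °C for at least 48 hr. Viability was read as ATP luminescence.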
12-LOX inh: Primary qHTS assay for inhibitors of human arachidonate 12S-lipoxygenase (ALOX12): Round 2. purified 12hLO, xylenol orange hydroperoxide absorbance. Potency, µM (highest dose often 108 µM), usual class: inhibitors. 580,000 tested, 1.1% active. AID 1671190, 2021
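Hydroperoxide product was detected by ferrous iron/xylenol orange as the 573 to 405 nm absorbance ratio. Arachidonic acid at 40 uM (final) was turned over for 30 min at room temperature by 150 nM human 12hLO, pH 7.0 Hepes buffer, after 15 min compound preincubation.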
Numbers stand for hits; – = inactive; ? = inconclusive; · = no result given; ! = not confirmed by another sample; [ ] = dose if it differs, or a comment. Unless noted, the call rests on the fitted dose curve; in most records, active means well fitted curve in the direction sought with a large enough effect; inconclusive means small, poorly fitted or top-dose-only effect, or another doubt; inactive means no such curve, though single readings can be large; an effect the other way counts as inactive or inconclusive.

SMILES | IL-1B inflam inh | DT40 TDP1 no CPT | HT1080-NT tox | HT1080 IDH1KD tx | DT40 TDP1 CPT | 12-LOX inh
COCCCN1CCCC2(CCN(C(=O)NCc3cccc(F)c3)C2)C1=O (stereo not drawn) | · | · | · | · | · | –
O=C(NC1CC1)c1ccc2ccccc2n1 | · | · | · | · | · | –
COc1ccc(OCCOC(=O)c2cc(=O)c3cc(Cl)ccc3o2)cc1 | · | · | · | · | · | –
CC(C)n1c(SCC(=O)N2CCOCC2)nc2c1c(=O)n(C)c(=O)n2C | · | · | · | · | · | –
NC(Cc1ccc(Cl)cc1)c1csc(Nc2cc(NCCCO)ncn2)n1 (stereo not drawn) | -60 | 15µM | ? | ? | ? | ?
CC[n+]1c(/C=C/c2ccc(OC(C)=O)c(OC)c2)ccc2ccccc21 | -85.2 | 18.4µM | – | – | 16.4µM | ?
C(=N\N=C(c1ccccc1)c1ccccc1)/c1cn(-c2cccs2)nc1-c1ccccc1 | · | · | · | · | · | –
O=C(Nc1cccnc1)N1CC2ON=C(C(=O)N3CCOCC3)C2C1 (stereo not drawn) | · | · | · | · | · | –[6.33 µM]
O=C(Nc1ccc(-c2noc(-c3ccc(F)cc3)n2)cc1)c1ccc(Br)o1 | · | · | · | · | · | –
COc1ccc(Cc2nc(N)nc(N)n2)cc1 | – | – | – | – | – | –
O=C(NCCF)c1cccc(S(=O)(=O)NCCCc2ccncc2)c1 | · | · | · | · | · | –
CC(=O)N1c2ccc(S(=O)(=O)NCCC(=O)Nc3ccc(Cl)cc3)cc2CC1C (stereo not drawn) | – | ? | – | – | 18µM | –
Cc1nn(C)c(C)c1CNCc1ccnc(N2CCOCC2)c1 | · | · | · | · | · | 11µM
Cc1cc(N2CCCCC2)nc2ccc(NC(=O)c3cccc(Cl)c3)cc12 | · | 20.6µM | · | · | 23.1µM | –
COC(=O)CCC1CCCNC1 (stereo not drawn) | · | · | · | · | · | –
CC1C(=O)N(Cc2cn(CCC3OCCCO3)nn2)CCS(=O)(=O)N1Cc1ccc(-c2ccc(F)nc2)cc1 (stereo not drawn) | – | 13µM | – | – | ? | –
COCCn1c(CN2CCCCC2C)nc2c1c(=O)n(C)c(=O)n2C (stereo not drawn) | · | · | · | · | · | –
CCN(CC)S(=O)(=O)c1cccc(C(=O)N/N=C(\C)c2ccc(O)cc2O)c1 | – | 6.5µM | ? | 1.5µM | 4.6µM | –
Cc1ccc(C(=O)NC2CCN(c3cc(-c4ccccc4)[nH]n3)C2)cc1 (stereo not drawn) | · | · | · | · | · | –
COc1ccc(N=c2nc(-c3ccc(C)cc3)n(-c3ccccc3)s2)cc1 | · | 3.55µM | · | · | 3.98µM | ·
O=C(Cn1cnc2ccccc2c1=O)N1CCN(Cc2ccccc2)CC1 | – | ? | – | – | – | –
Cc1ccc(NC(=O)COC(=O)CCC(=O)c2ccc(C(C)(C)C)cc2)c([N+](=O)[O-])c1 | – | 14.6µM | – | – | ? | –
CC(=O)c1cc2c(cc1N/C(=N/S(=O)(=O)c1ccc(C)cc1)c1ccccc1)OCO2 | – | ? | – | – | 23µM! | ?
O=C(c1ccc2c(c1)OCO2)C1CCCN(Cc2cn[nH]c2-c2cccc(F)c2)C1 (stereo not drawn) | -92.3 | ? | – | – | ? | –
COc1ccc(CNC(=O)c2cc(S(=O)(=O)N3CCCCC3)ccc2Cl)cc1OC | – | 18µM | 9.2µM | – | ? | –
